From PubChem BioAssay (NCI)
Where “and” joins values, the source holds several entries; their conditions need not be identical. Equal values may be shown once. About 83,000 compounds went through this panel and 20% of them were active in at least one assay; those are over-represented in the sample as a whole.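 Single-concentration screen, 48 h exposure, 96-well plates. Endpoint: percent growth. Below 10 = active.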 Calls of active or inactive are those of the source.

What was measured:
Assay in all cases: NCI-60 one-dose screen, 48 h (100 = growth as untreated, 0 = no growth, -100 = all killed)
Details in all cases: 10 µM unless noted
SK-MEL-2 melanoma = test system: SK-MEL-2 melanoma
EKVX NSCLC = test system: EKVX NSCLC
SN12C renal = test system: SN12C renal
UO-31 renal = test system: UO-31 renal
TK-10 renal = test system: TK-10 renal
ACHN renal = test system: ACHN renal
CAKI-1 renal = test system: CAKI-1 renal
A498 renal = test system: A498 renal
CCRF-CEM leukemia = test system: CCRF-CEM leukemia
MOLT-4 leukemia = test system: MOLT-4 leukemia
SR leukemia = test system: SR leukemia
RPMI-8226 leukemia = test system: RPMI-8226 leukemia
OVCAR-8 ovarian = test system: OVCAR-8 ovarian
OVCAR-5 ovarian = test system: OVCAR-5 ovarian
OVCAR-4 ovarian = test system: OVCAR-4 ovarian
SK-OV-3 ovarian = test system: SK-OV-3 ovarian
IGROV1 ovarian = test system: IGROV1 ovarian
OVCAR-3 ovarian = test system: OVCAR-3 ovarian
HS 578T breast = test system: HS 578T breast
NCI/ADR-RES ovarian = test system: NCI/ADR-RES ovarian

Measured: growth

Oc1[nH]c2ccc(Cl)cc2c1N=Nc1nc(N=Nc2c(O)[nH]c3ccc(Cl)cc23)nc(N2CCOCC2)n1
active: HS 578T breast -7.82%
inactive: SK-MEL-2 melanoma 65.3% | EKVX NSCLC 85.2% | SN12C renal 43.9% | UO-31 renal 78.7% | TK-10 renal 118% | ACHN renal 74.5% | CAKI-1 renal 72% | A498 renal 21.6% | CCRF-CEM leukemia 20.3% | MOLT-4 leukemia 62.5% | SR leukemia 29.2% | RPMI-8226 leukemia 36.4% | OVCAR-8 ovarian 50.1% | OVCAR-5 ovarian 95.1% | OVCAR-4 ovarian 78.7% | SK-OV-3 ovarian 55.5% | IGROV1 ovarian 55% | OVCAR-3 ovarian 52.7% | NCI/ADR-RES ovarian 98.1%

CN1CCN(c2ccc(Nc3nc(NCCCNS(=O)(=O)c4cccc(F)c4)c4sccc4n3)cc2)CC1
active: ACHN renal 7.69% | SR leukemia 9.04% | RPMI-8226 leukemia 7.54% | OVCAR-3 ovarian 9.74%
inactive: SK-MEL-2 melanoma 96.8% | EKVX NSCLC 83.3% | SN12C renal 67.4% | UO-31 renal 54.2% | TK-10 renal 91.6% | CAKI-1 renal 17.9% | A498 renal 67.6% | CCRF-CEM leukemia 19.2% | MOLT-4 leukemia 13.3% | OVCAR-8 ovarian 50.2% | OVCAR-5 ovarian 73.4% | OVCAR-4 ovarian 18.3% | SK-OV-3 ovarian 115% | IGROV1 ovarian 68.9% | HS 578T breast 50.4% | NCI/ADR-RES ovarian 70.8%

Fc1ccc2nc(-c3cnn4cccnc34)sc2c1
inactive: SK-MEL-2 melanoma 119% | EKVX NSCLC 61.8% | SN12C renal 90.2% | UO-31 renal 46.8% | TK-10 renal 123% | ACHN renal 78.9% | CAKI-1 renal 68.9% | A498 renal 89.7% | CCRF-CEM leukemia 102% | MOLT-4 leukemia 80.3% | SR leukemia 78% | RPMI-8226 leukemia 87.6% | OVCAR-8 ovarian 83.5% | OVCAR-5 ovarian 101% | OVCAR-4 ovarian 63.5% | SK-OV-3 ovarian 81% | IGROV1 ovarian 49.2% | OVCAR-3 ovarian 84.2% | HS 578T breast 90.1% | NCI/ADR-RES ovarian 96.6%

CN1CCN(c2ccc(Nc3nc(NCCNC(=O)c4ccc(F)cc4)c4sccc4n3)cc2)CC1
active: SR leukemia 0.604%
inactive: SK-MEL-2 melanoma 104% | EKVX NSCLC 92.7% | SN12C renal 84.2% | UO-31 renal 65.5% | TK-10 renal 128% | ACHN renal 67.8% | CAKI-1 renal 57.9% | A498 renal 125% | CCRF-CEM leukemia 38.2% | MOLT-4 leukemia 23.4% | RPMI-8226 leukemia 32.1% | OVCAR-8 ovarian 77.4% | OVCAR-5 ovarian 85.3% | OVCAR-4 ovarian 61.1% | SK-OV-3 ovarian 125% | IGROV1 ovarian 87.7% | OVCAR-3 ovarian 86.2% | HS 578T breast 75.6% | NCI/ADR-RES ovarian 88.5%

COc1ccc(NC(=O)CCCCCCNC(=O)C(O)(O)C(F)(F)F)cc1
active: TK-10 renal 6.59% | SK-OV-3 ovarian 4.07%
inactive: SK-MEL-2 melanoma 12.7% | EKVX NSCLC 61.7% | SN12C renal 59.9% | UO-31 renal 37.7% | ACHN renal 20.2% | CAKI-1 renal 26% | A498 renal 41.8% | CCRF-CEM leukemia 26.2% | MOLT-4 leukemia 21% | SR leukemia 15% | RPMI-8226 leukemia 25.1% | OVCAR-8 ovarian 22.3% | OVCAR-5 ovarian 31.3% | OVCAR-4 ovarian 77.7% | IGROV1 ovarian 62.4% | OVCAR-3 ovarian 49.1% | HS 578T breast 56.9% | NCI/ADR-RES ovarian 49.8%

CCOC(=O)C1=C(C)NC(C)=C(C(=O)OCc2ccccc2)C1c1cccc(C#N)c1 (stereo not given)
active: A498 renal -4.45%
inactive: SK-MEL-2 melanoma 24.9% | EKVX NSCLC 37.1% | SN12C renal 36.5% | UO-31 renal 43.8% | TK-10 renal 83.7% | ACHN renal 47.1% | CAKI-1 renal 32.4% | CCRF-CEM leukemia 25.5% | MOLT-4 leukemia 31.5% | SR leukemia 21.7% | RPMI-8226 leukemia 32.3% | OVCAR-8 ovarian 48% | OVCAR-5 ovarian 61.3% | OVCAR-4 ovarian 71.5% | SK-OV-3 ovarian 75.1% | IGROV1 ovarian 42.1% | OVCAR-3 ovarian 23.6% | HS 578T breast 40.2% | NCI/ADR-RES ovarian 22.7%

CC(=O)Nc1nc(C)c(-c2csc(Nc3ccccc3)n2)s1
active: EKVX NSCLC -0.417% | SR leukemia 8.83% | IGROV1 ovarian -9.74% | HS 578T breast -4.87%
inactive: SK-MEL-2 melanoma 18.8% | SN12C renal 24.4% | UO-31 renal 10.9% | TK-10 renal 31.4% | ACHN renal 17.2% | CAKI-1 renal 28.6% | A498 renal 16% | CCRF-CEM leukemia 27.1% | MOLT-4 leukemia 16.6% | RPMI-8226 leukemia 27.4% | OVCAR-8 ovarian 52.3% | OVCAR-5 ovarian 41.9% | OVCAR-4 ovarian 54.7% | SK-OV-3 ovarian 15.3% | OVCAR-3 ovarian 37.1% | NCI/ADR-RES ovarian 35.9%

CC(Nc1c(C#N)cnc2ccc(-c3cncc(-c4n[nH]c(=O)o4)c3)cc12)c1ccccc1 (stereo not given)
active: SK-MEL-2 melanoma -34% | EKVX NSCLC -12% | UO-31 renal 1.27% | TK-10 renal -23.8% | ACHN renal 9.24% | CAKI-1 renal 4.01% | A498 renal -6.1% | MOLT-4 leukemia 8.04% | SR leukemia 6.62% | OVCAR-4 ovarian -5.14% | SK-OV-3 ovarian 3.52% | IGROV1 ovarian -20% | OVCAR-3 ovarian 3.98% | HS 578T breast -22.2%
inactive: SN12C renal 11% | CCRF-CEM leukemia 19.6% | RPMI-8226 leukemia 10.5% | OVCAR-8 ovarian 18.1% | OVCAR-5 ovarian 26% | NCI/ADR-RES ovarian 67.7%

C#C[C@]1(O)CC[C@H]2[C@@H]3CC=C4c5sc(Nc6cc(Cl)ccc6OC)nc5CC[C@]4(C)[C@H]3CC[C@@]21C
active: SK-MEL-2 melanoma 1.15% | CAKI-1 renal -4.8% | A498 renal -2.08% | CCRF-CEM leukemia 8.93% | MOLT-4 leukemia 1.34% | SR leukemia 3.9% | RPMI-8226 leukemia -35.1% | SK-OV-3 ovarian -6.24% | HS 578T breast -7.86%
inactive: EKVX NSCLC 22.3% | SN12C renal 53.7% | UO-31 renal 16.1% | TK-10 renal 48.4% | ACHN renal 32.1% | OVCAR-8 ovarian 52.5% | OVCAR-5 ovarian 67.5% | OVCAR-4 ovarian 52.5% | IGROV1 ovarian 43.5% | OVCAR-3 ovarian 25.3% | NCI/ADR-RES ovarian 56.4%

COc1cc2cc(Oc3ccc(NC(=O)c4cc(C(F)(F)F)cc(C(F)(F)F)c4)cc3)c(C)nc2cc1OCCN1CCOCC1
inactive: SK-MEL-2 melanoma 101% | EKVX NSCLC 57.7% | SN12C renal 83% | UO-31 renal 55.8% | TK-10 renal 105% | ACHN renal 77.3% | CAKI-1 renal 52.8% | A498 renal 55% | CCRF-CEM leukemia 45% | MOLT-4 leukemia 66.1% | SR leukemia 20.6% | RPMI-8226 leukemia 24.6% | OVCAR-8 ovarian 80.1% | OVCAR-5 ovarian 95.7% | OVCAR-4 ovarian 48.8% | SK-OV-3 ovarian 87.5% | IGROV1 ovarian 85.6% | OVCAR-3 ovarian 78.9% | HS 578T breast 36.7% | NCI/ADR-RES ovarian 62.4%

COc1cc(-c2nc(-c3ccccc3)[nH]c2-c2ccnc(NCCCNS(=O)(=O)c3ccc(C(F)(F)F)cc3)n2)ccc1Cl
9.32% (active) and 35.8% (inactive): SR leukemia
-4.06% (active) and 16.3% (inactive): MOLT-4 leukemia
6.64% (active) and 21.7% (inactive): CCRF-CEM leukemia
inactive: SK-MEL-2 melanoma 74.8% and 43.8% | EKVX NSCLC 30% and 44.9% | SN12C renal 49.4% and 49.5% | UO-31 renal 46.5% and 35.4% | TK-10 renal 79.1% and 61.2% | ACHN renal 33.3% and 32.6% | CAKI-1 renal 31.2% and 35.4% | A498 renal 40% and 64.3% | RPMI-8226 leukemia 12.5% and 31.6% | OVCAR-8 ovarian 53.2% and 40.2% | OVCAR-5 ovarian 103% and 84.4% | OVCAR-4 ovarian 41.6% and 39.1% | SK-OV-3 ovarian 99.5% and 55.1% | IGROV1 ovarian 59.6% and 51.8% | OVCAR-3 ovarian 33.6% and 39.6% | HS 578T breast 58.8% and 71.9% | NCI/ADR-RES ovarian 13.8% and 32.4%

Oc1[nH]c2ccc(Cl)cc2c1N=Nc1nc(N=Nc2c(O)[nH]c3ccc(Cl)cc23)nc(N2CCCCC2)n1
active: CCRF-CEM leukemia 9.81%
inactive: SK-MEL-2 melanoma 86.7% | EKVX NSCLC 50.8% | SN12C renal 42.5% | UO-31 renal 86.7% | TK-10 renal 121% | ACHN renal 88.6% | CAKI-1 renal 88.1% | A498 renal 94.2% | MOLT-4 leukemia 22.1% | SR leukemia 24.5% | RPMI-8226 leukemia 57% | OVCAR-8 ovarian 25.9% | OVCAR-5 ovarian 38.2% | OVCAR-4 ovarian 42.2% | SK-OV-3 ovarian 94.5% | IGROV1 ovarian 22.9% | OVCAR-3 ovarian 76.9% | HS 578T breast 36.2% | NCI/ADR-RES ovarian 101%

COC(=O)N1CCN(CCNCc2ccc(NC(=O)c3ccc(C)c(C#Cc4cnc5cccnn45)c3)cc2C(F)(F)F)CC1
active: SK-MEL-2 melanoma 4.46% | MOLT-4 leukemia 8.21% | SR leukemia -7.7% | RPMI-8226 leukemia -6.11% | HS 578T breast -2.16% | NCI/ADR-RES ovarian 6.71%
inactive: EKVX NSCLC 48.9% | SN12C renal 39.8% | UO-31 renal 26.8% | TK-10 renal 68.9% | ACHN renal 29.6% | CAKI-1 renal 20.2% | A498 renal 47.8% | CCRF-CEM leukemia 10.8% | OVCAR-8 ovarian 31.6% | OVCAR-5 ovarian 46.2% | OVCAR-4 ovarian 31.1% | SK-OV-3 ovarian 83.1% | IGROV1 ovarian 11.3% | OVCAR-3 ovarian 64.8%

O=C(NNc1nc2cc(F)cc(F)c2n2cccc12)c1cccnn1
inactive: SK-MEL-2 melanoma 20.8% | SN12C renal 18.5% | UO-31 renal 15.4% | TK-10 renal 42.4% | ACHN renal 10.3% | CAKI-1 renal 12.4% | SR leukemia 14.8% | RPMI-8226 leukemia 11.8% | OVCAR-8 ovarian 19% | OVCAR-5 ovarian 46.3% | IGROV1 ovarian 13.5% | OVCAR-3 ovarian 14% | HS 578T breast 32%
active: EKVX NSCLC 9.18% | A498 renal 4.83% | CCRF-CEM leukemia 6.41% | MOLT-4 leukemia 7.32% | OVCAR-4 ovarian 4.96% | SK-OV-3 ovarian -1.52% | NCI/ADR-RES ovarian 0.935%

C#CCOc1ccccc1/C=N/Nc1nc(-c2ccc(Cl)cc2)cs1
inactive: SK-MEL-2 melanoma 102% | EKVX NSCLC 77.5% | SN12C renal 93.8% | UO-31 renal 75.9% | TK-10 renal 145% | ACHN renal 95.3% | CAKI-1 renal 92% | A498 renal 81.4% | CCRF-CEM leukemia 96.6% | MOLT-4 leukemia 90.8% | SR leukemia 101% | RPMI-8226 leukemia 91.5% | OVCAR-8 ovarian 98.1% | OVCAR-5 ovarian 92.3% | OVCAR-4 ovarian 87.8% | SK-OV-3 ovarian 93.9% | IGROV1 ovarian 77.8% | OVCAR-3 ovarian 98.8% | HS 578T breast 99.6% | NCI/ADR-RES ovarian 94.2%
